Hits are enriched below; roughly 8.8% of the tested compounds scored in any of these assays.
HT1080 IDH1KD tx – HT-1080 IDH1 knockdown cell toxicity (counter line); AID 686971; Potency, µM (highest dose often 46.1 µM), without a hit: at the highest dose activity, negative = toxicity, actives largely listed as cytotoxic; hit rate 2% among 360,000; HT-1080 IDH1 knockdown viability, ATP luminescence, 48 h;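 also: potency is read from the fitted curve at half-maximal effect; 0% = DMSO wells and -100% = cell-free medium wells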
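CellTiter-Glo luminescence after 48 h compound exposure at 37 degrees C of IDH1-knockdown HT-1080 cells in 5% FBS RPMI. %Activity scaled between DMSO wells and cell-free media wells, with curves fitted and assigned curve classes.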
HT1080-NT tox – kills 2HG-producing HT-1080-NT fibrosarcoma cells. HT-1080-NT fibrosarcoma viability, CellTiter-Glo ATP luminescence, 48 h. Potency, µM (titrated, usually from 46.1 µM), without a hit: at the highest dose activity, negative = less viability, actives largely listed as cytotoxic. hit rate 1.6% among 360,000;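 also: NT is the 2HG producing partner of a matched IDH1 knockdown line; potency is read from the fitted curve at half-maximal effect; 0% = DMSO-treated cells and -100% = media-only wells without cells; nearly all actives have a fitted effect of over 55% in size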
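750 cells/well, RPMI + 5% FBS; 2 h settle, compound pin-transfer, 48 h at 37 degrees C. CellTiter-Glo 10 min RT, luminescence. Normalized to DMSO and media-only wells.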
KB-3-1 cytotox – KB-3-1 parental cell cytotoxicity | AID 1347075 | Potency, µM (titrated, usually from 46.1 µM), actives largely listed as cytotoxic | KB-3-1 viability, CellTiter-Glo ATP luminescence, 72 h | hit rate 1.4% among 400,000; also: potency is read from the fitted curve at half-maximal effect; nearly all actives have a fitted effect of over 60% in size
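Cytotoxicity measured as CellTiter-Glo luminescence after 72 h at 37 C. Compound titrations were pinned onto drug-naive KB-3-1 parental adenocarcinoma cells grown in DMEM with 10% FBS, and normalized data fitted to concentration-response curves.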
KB-V1 MDR tox – kills drug-selected multidrug resistant KB-V1 cells. Potency, µM (series often up to 46.1 µM), actives largely listed as cytotoxic. hit rate 3.4% among 400,000. AID 1347076. KB-V1 MDR cells viability, CellTiter-Glo, 72 h; also: potency is read from the fitted curve at half-maximal effect; nearly all actives have a fitted effect of over 60% in size
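qHTS viability screen in drug-selected KB-V1 MDR cells: 72 h compound treatment at 37 degrees C, ATP luminescence end point.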
IL1B secr inh – inhibitors of inflammasome signaling (IL-1 beta secretion) | THP-1 LPS/ATP IL-1B secretion, AlphaLISA, 16 h; hits give low values | activity change, % at 57.5 µM | hit rate 4.7% among 360,000 | AID 743279; in the data active = activity change below about -50%; inconclusive = mostly about -30% to -49%
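THP-1 cells pretreated 1 hr with compounds (up to 57.5 uM final), then stimulated with LPS (250 ng/mL final) plus ATP (1.25 mM final); secreted IL-1B measured by AlphaLISA after 16 hr, decreased signal indicating inhibition.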
Starred values were filed as active, the others as inactive; i = inactive; u = inconclusive; x = no result shown; [ ] = another dose, or the depositor's remark. Unless noted, calls follow the shape of the dose curve; as a rule, active = well fitted curve in the direction sought with a large enough effect; inconclusive = small, poorly fitted or top-dose-only effect, or another doubt; inactive = no such curve, though single readings can be large; an effect the other way counts as inactive or inconclusive. Unless noted, % is scaled to controls: 0 for no effect and ±100 for the full control effect.

SMILES | HT1080 IDH1KD tx | HT1080-NT tox | KB-3-1 cytotox | KB-V1 MDR tox | IL1B secr inh
O=C(c1cccc2ccccc12)N1CCN(S(=O)(=O)c2ccccc2)CC1 | x | x | i | i | x
Cc1ccc(Cn2c(CN(C)Cc3ccccc3)nc3c2c(=O)n(C)c(=O)n3C)cc1 | -7.5% | -1.4% | i | i | -9.3
CN(C)CCN(Cc1ccccc1)S(=O)(=O)c1ccc2[nH]c(=O)ccc2c1 | x | x | i | i | x
CNC(=O)Nc1cccc(-c2cc(-c3c(Cl)cccc3Cl)no2)c1 | u | -3.8% | i | i | -79.1*
O=C(NC(=S)Nc1ccc(O)cc1)c1ccccc1Cl | -6.3% | 12.6% | i | i | -9.4
COc1cc(/C=C2\SC(=S)N(CCC(=O)Nc3cccc(O)c3)C2=O)cc(OC)c1OC | u | u | i | i | -98.3*
O=C(NCc1cccnc1)NC1CC(=O)N(c2ccc3c(c2)OCCO3)C1 (stereo not drawn) | 13.6% | 3.2% | i | i | 67.0
Clc1ccccc1NCSC1=NCCS1 | -16.2% | -2.7% | i | i | 6.6
O=C(NCC1CCCO1)c1cc(-c2ccccc2)on1 (stereo not drawn) | u | -17.7% | i | 20.6µM* | -79.9*
O=C(/C=C/c1cccs1)N1CCN(Cc2ccc3c(c2)OCO3)CC1 | -4.0% | 1.8% | i | 18.4µM* | 0.0
COc1cccc(C(=O)/C=C/c2ccc(SC)cc2)c1 | u | -2.6% | i | i | -20.3
CCCC1=Nc2cc(C(=O)N3CCN(c4ccccn4)CC3)ccc2Sc2ccc(C)cc21 | -24.6% | u | i | i | -50.0*
Cc1ccc(-c2ccc(=O)n(Cc3cc(C)ccc3C)n2)cc1 | u | -13.1% | i | u | u
O=C(Nc1ccc(Oc2ccccc2)cc1)c1csc([C@@H]2O[C@H](CO)[C@@H](O)[C@H]2O)n1 | 7.31µM* | u | i | u | 70.8
CC(=O)NC(c1ccc(C(C)C)cc1)c1c(O)ccc2ccccc12 (stereo not drawn) | u | u | i | i | -74.9*
Cc1ccc2nc3c(c(N)c2c1)CCN3C | u | u | i | i | u
CC(=O)c1cc2c(cc1NS(=O)(=O)c1ccc(C)cc1)OCCO2 | 16.4µM* | u | i | 16.4µM* | 7.1
CSc1ccc(C(=O)/C=C/c2ccc(N)cc2)cc1 | u | u | u | u | -99.4*
CCCn1c(=O)c(C(=O)Nc2cccc(C)c2)c(O)c2ccccc21 | 10.5% | 10.5% | i | i | 17.9
O=S(=O)(Nc1cccc(-c2cn3cccnc3n2)c1)c1ccc(Cl)cc1 | -8.3% | 1.8% | i | u | -70.2*
Cc1cccc2cc(CN(CC3CCCO3)C(=O)NC3CCCCC3)c(=O)[nH]c12 (stereo not drawn) | -16.3% | 5.1% | i | i | -16.7
CCOC(=O)C1(CCc2ccccc2)CCN(Cc2c(O)cccc2OC)CC1 | 32.6µM* | u | u | u | -91.7*
CC(=O)Nc1ccc(C2Nc3c(C)cc(C)cc3-c3cc(C)nn32)cc1 (stereo not drawn) | x | x | i | i | x
O=[N+]([O-])c1ccc(S(=O)(=O)Nc2ccccn2)cc1 | 0.0% | 3.3% | i | i | 19.6
O=C1c2cccnc2C(=O)N1CNc1ccc(Cl)cc1 | -4.9% | -9.5% | i | i | 2.8
SMILES | HT1080 IDH1KD tx | HT1080-NT tox | KB-3-1 cytotox | KB-V1 MDR tox | IL1B secr inh
FC(F)(F)Oc1ccccc1C(c1nnnn1Cc1ccccc1)N1CCN(C/C=C/c2ccccc2)CC1 (stereo not drawn) | -16.1% | -18.4% | i | u | -55.3*
Cc1cc(OCC(=O)NNC(=S)NC(=O)c2ccc(Br)o2)ccc1Cl | -15.9% | -13.4% | i | i | 35.5
COc1ccc(CCNC(=O)CSCc2ccc(Cl)cc2)cc1OC | 10.0% | 2.1% | i | 6.51µM* | -7.2
O=C1C=C(C#Cc2ccccc2)C[C@@H](c2ccc(F)cc2)C1 | -15.8% | u | u | i | -84.9*
COc1ccc(NC(=O)c2nnn(Cc3ccc(Br)cc3F)c2N)c(OC)c1 | x | x | i | i | x
Cc1ccc(S(=O)(=O)Nc2nnc(C3CCCCC3)s2)cc1 | 3.9% | 16.1% | i | i | 9.7
Cc1[nH]n(-c2ncc(-c3ccccc3)s2)c(=O)c1C(c1ccc(Cl)cc1)C(C#N)C#N (stereo not drawn) | 7.7% | 6.6% | i | u | -63.6*
Cc1cc(C)c(NC(=O)CCN2C(=O)c3ccccc3S2(=O)=O)c(C)c1 | 15.9% | 18.7% | i | i | -20.1
CCN1CCN(c2ccc(NC(=O)c3cccc(F)c3)cc2Cl)CC1 | u | u | u | i | -50.4*
CN(CCOCCOc1ccc(Cl)cc1Br)Cc1ccccc1 | u | u | i | u | -79.8*
Cn1c(=O)[nH]c(=O)c2c1nc(N1CCCCC1)n2CCCSc1nnnn1-c1ccccc1 | -2.7% | -1.7% | i | 9.2µM* | 2.9
O=C(CN1C(=O)C2(SCC(=O)N2c2cccc(Cl)c2)c2ccccc21)NCCc1ccccc1 (stereo not drawn) | x | x | 14.6µM* | i | x
CC(=O)c1cccc(NC(=O)CSc2nc3ccccc3c(=O)n2CCCN2CCOCC2)c1 | 0.0% | -15.1% | i | i | -11.1
Cc1ccc(-n2nc(C(=O)N(C)Cc3ccccc3)c3c4ccccc4n(C)c3c2=O)cc1 | x | x | i | i | x
Cc1ccc(NC(=O)CSC2=NCCN2)cc1 | 1.1% | 3.2% | i | i | -61.1*
CCc1nc(CN2CCN(c3cc(C(F)(F)F)ccn3)CC2)c(C)[nH]1 | -2.4% | -14.5% | i | i | 0.0
C=CCNC(=S)NNc1nc(N2CCCC2)nc(N2CCCC2)n1 | -3.5% | -0.1% | i | i | -6.5
COc1ccc(/C=C/C(=O)OCC(=O)N2c3ccccc3CC2C)cc1OC (stereo not drawn) | 6.4% | 9.1% | i | i | 5.7
COc1ccc(/C(C)=N/Nc2nc3ccccc3nc2C)cc1 | u | u | 14.6µM* | i | 10.4
C=COC(=O)NC1CCc2cc(OC)c(OC)c(OC)c2-c2ccc(SC)c(=O)cc21 (stereo not drawn) | u | 0.184µM* | 0.0065µM* | u | 43.0
COc1ccc2cc(CCNS(=O)(=O)c3ccc(C)cc3)c(=O)[nH]c2c1 | x | x | i | i | x
CC(=O)Nc1ccc(NC(=O)c2ccc(-c3ccnn3C)c3ccoc23)cc1 | -0.3% | -3.6% | i | i | -92.8*
O=C(CSc1nnc(COc2ccccc2Cl)o1)NC(=O)NCc1ccco1 | 2.6% | 22.7% | i | i | 21.5
CC(NC(=O)Nc1ccc(Cl)cc1)c1ccccc1 (stereo not drawn) | -0.8% | -0.4% | i | i | -3.7
COc1ccc(NC(=O)N(C2CCCCC2)C2CCN(C(C)C)CC2)c(OC)c1 | -2.3% | -10.9% | i | 14.6µM* | -27.7
c1ccc2sc(Sc3ncnc4sccc34)nc2c1 | u | -24.5% | i | i | -78.7*
